Assay [1] deals with PRMT1 (protein arginine N-methyltransferase 1). Nature of the assay: PRMT1 binders on small-molecule microarrays, primary screen, biochemical, small-molecule microarray, 635 nm fluorescence (AID 1088).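 Further: binding of Prmt1 protein to compounds spotted on small-molecule microarray slides.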 To be noted: small-molecule microarray binding, higher = more signal.
Assay [2] in a line: yeast growth modulation, basal conditions, primary screen, YJM789 clinical isolate, OD600, 24 h (AID 1089).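 Further: growth of clinical yeast isolate S. cerevisiae YJM 789 seeded 1000 cells per well; test concentration not given here.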 The note with it: S. cerevisiae YJM789 growth, higher = more signal, called active from +8 up or from −8 down.
Assay [3] is described as follows: fission yeast growth modulation, primary screen, strain 972, OD600, 24 h, no modulator (AID 1090).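 Further: basal condition with compound alone and no growth modifier present; test concentration not given here.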 The note with it: S. pombe 972 growth, higher = more signal, called active from +8 up or from −8 down.
Assay [4] can be described thus: S. cerevisiae growth modulation with rapamycin, primary screen, strain BY4716, OD600, 96 h (AID 1091). Further: test concentration not given here. The note with it: higher = more signal, called active from +8 up or from −8 down.
The target in assay [5] is Torsin-1A-interacting protein 2 (Homo sapiens) (UniProt Q8NFQ8). Nature of the assay: LULL1 binders on small-molecule microarray, primary screen, cell lysate, human LULL1 lysate, 635/667 nm fluorescence (AID 1092).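 Further: probe is lysate of COS7 cells overexpressing human LULL1; score merges per-feature 667 nm fluorescence with signal-to-noise.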 To be noted: hLULL1 lysate binding, 635 nm fluorescence, higher = more signal.
Sequence of Torsin-1A-interacting protein 2 (Homo sapiens) (Q8NFQ8 whole entry, looked up): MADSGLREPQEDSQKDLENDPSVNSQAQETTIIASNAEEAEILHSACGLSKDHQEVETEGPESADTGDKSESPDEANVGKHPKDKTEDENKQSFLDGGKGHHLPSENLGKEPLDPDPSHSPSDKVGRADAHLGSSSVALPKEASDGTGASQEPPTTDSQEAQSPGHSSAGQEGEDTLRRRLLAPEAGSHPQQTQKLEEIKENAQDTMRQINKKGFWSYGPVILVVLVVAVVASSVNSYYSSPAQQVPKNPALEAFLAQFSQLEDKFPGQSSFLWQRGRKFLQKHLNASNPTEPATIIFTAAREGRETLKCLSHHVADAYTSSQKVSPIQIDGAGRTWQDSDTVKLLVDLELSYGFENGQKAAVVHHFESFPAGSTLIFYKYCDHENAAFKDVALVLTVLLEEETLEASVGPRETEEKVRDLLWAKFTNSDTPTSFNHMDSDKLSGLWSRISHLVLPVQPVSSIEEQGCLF
A short description of assay [6]: E. coli growth modulation, two-sided OD650, primary screen, E. coli filamentation project, strain DRC41, 24 h (AID 1093).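 Further: MC1000 strain lacking acrAB efflux and sulA so SOS filamentation is blocked; test concentration not given here.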 To be noted: OD650, 24 h, higher = more signal, called active from +8 up or from −8 down.
A short description of assay [7]: small-molecule microarray binders of probe aLefty2, primary screen, biochemical, biotinylated probe, 635/667 nm fluorescence (AID 1094).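 Further: score merges spot fluorescence near 667 nm with spot signal-to-noise ratio.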 The note with it: higher = more signal.
Assay [8] relates to Noggin (protein binding on small-molecule microarray). Kind of assay: Noggin binders on small-molecule microarray, primary screen, biochemical, 635/667 nm fluorescence (AID 1095).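 Further: score merges 667 nm feature fluorescence with signal to noise over triplicate slides.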 To be noted: 635 nm fluorescence, higher = more signal.
Assay [9] concerns the target Neurogenic locus notch homolog protein 3 (Homo sapiens) (UniProt Q9UM47). Nature of the assay: NOTCH3 binders on small-molecule microarray, primary screen, biochemical, 635/667 nm fluorescence (AID 1096). The note with it: NOTCH3 binding, 635 nm fluorescence, higher = more signal.
The nature of assay [10]: small-molecule microarray binders of probe aEGFR, primary screen, biochemical, biotinylated probe, 635/667 nm fluorescence (AID 1097).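 Further: probe is a biotinylated anti-EGFR antibody binding compounds printed on slides; score combines fluorescence near 667 nm and signal to noise of each spot.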 The note with it: higher = more signal.
For assay [11], the system named is Plasmodium falciparum Sir2 (PF13_0152, Sir2A). Nature of the assay: pfSir2 binders on small-molecule microarrays, primary screen, biochemical, small-molecule microarray, 635 nm fluorescence (AID 1098).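 Further: score merges spot fluorescence intensity with its signal-to-noise ratio.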 The note with it: small-molecule microarray binding, fluorescence 635 nm; higher = more signal.
Assay [12] in a line: small-molecule microarray binders of probe aDKK1, primary screen, biochemical, biotinylated probe, 635/667 nm fluorescence (AID 1099).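 Further: score merges 667nm spot fluorescence with signal to noise across triplicate slides; reference of the scale not given here.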 The note with it: higher = more signal.
The nature of assay [13]: small-molecule microarray binders of probe aCHRDL2, primary screen, biochemical, biotinylated probe, 635/667 nm fluorescence (AID 1100). The note with it: higher = more signal.
Assay [14] can be described thus: splicing luciferase reporter signal modulators, primary screen, spliceosome inhibition project, cell-based, HEK293, splice +/- reporter (AID 1101).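 Further: HEK293 cells carrying a splicing-competent luciferase reporter gene; test concentration not given here.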 The note with it: luminescence, 24 h, higher = more signal, called active from +8 up or from −8 down.
Assay [15] addresses Fibroblast growth factor 10 (Homo sapiens) (UniProt O15520). Kind of assay: FGF10 binders on small-molecule microarrays, primary screen, biochemical, small-molecule microarray, 635 nm fluorescence (AID 1102). The note with it: FGF10 binding, fluorescence 635 nm, higher = more signal.
For assay [16], the system named is glycogen synthase kinase-3 (GSK3A per assay name; protocol says GSK3B). Nature of the assay: GSK3 binders on small-molecule microarrays, primary screen, biochemical, small-molecule microarray, 635 nm fluorescence, GSK3A (AID 1103). Further: the record names both GSK3A and GSK3B. To be noted: small-molecule microarray binding, fluorescence 635 nm; higher = more signal.
In assay [17] the target is Epidermal growth factor receptor (Homo sapiens) (UniProt P00533). Kind of assay: EGFR binders on small-molecule microarrays, primary screen, biochemical, small-molecule microarray, 635 nm fluorescence (AID 1104).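 Further: score merges 667 nm emission intensity with spot signal to noise over triplicate slides.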 To be noted: EGFR binding, higher = more signal.
Sequence of Epidermal growth factor receptor (Homo sapiens) (P00533 whole entry, looked up): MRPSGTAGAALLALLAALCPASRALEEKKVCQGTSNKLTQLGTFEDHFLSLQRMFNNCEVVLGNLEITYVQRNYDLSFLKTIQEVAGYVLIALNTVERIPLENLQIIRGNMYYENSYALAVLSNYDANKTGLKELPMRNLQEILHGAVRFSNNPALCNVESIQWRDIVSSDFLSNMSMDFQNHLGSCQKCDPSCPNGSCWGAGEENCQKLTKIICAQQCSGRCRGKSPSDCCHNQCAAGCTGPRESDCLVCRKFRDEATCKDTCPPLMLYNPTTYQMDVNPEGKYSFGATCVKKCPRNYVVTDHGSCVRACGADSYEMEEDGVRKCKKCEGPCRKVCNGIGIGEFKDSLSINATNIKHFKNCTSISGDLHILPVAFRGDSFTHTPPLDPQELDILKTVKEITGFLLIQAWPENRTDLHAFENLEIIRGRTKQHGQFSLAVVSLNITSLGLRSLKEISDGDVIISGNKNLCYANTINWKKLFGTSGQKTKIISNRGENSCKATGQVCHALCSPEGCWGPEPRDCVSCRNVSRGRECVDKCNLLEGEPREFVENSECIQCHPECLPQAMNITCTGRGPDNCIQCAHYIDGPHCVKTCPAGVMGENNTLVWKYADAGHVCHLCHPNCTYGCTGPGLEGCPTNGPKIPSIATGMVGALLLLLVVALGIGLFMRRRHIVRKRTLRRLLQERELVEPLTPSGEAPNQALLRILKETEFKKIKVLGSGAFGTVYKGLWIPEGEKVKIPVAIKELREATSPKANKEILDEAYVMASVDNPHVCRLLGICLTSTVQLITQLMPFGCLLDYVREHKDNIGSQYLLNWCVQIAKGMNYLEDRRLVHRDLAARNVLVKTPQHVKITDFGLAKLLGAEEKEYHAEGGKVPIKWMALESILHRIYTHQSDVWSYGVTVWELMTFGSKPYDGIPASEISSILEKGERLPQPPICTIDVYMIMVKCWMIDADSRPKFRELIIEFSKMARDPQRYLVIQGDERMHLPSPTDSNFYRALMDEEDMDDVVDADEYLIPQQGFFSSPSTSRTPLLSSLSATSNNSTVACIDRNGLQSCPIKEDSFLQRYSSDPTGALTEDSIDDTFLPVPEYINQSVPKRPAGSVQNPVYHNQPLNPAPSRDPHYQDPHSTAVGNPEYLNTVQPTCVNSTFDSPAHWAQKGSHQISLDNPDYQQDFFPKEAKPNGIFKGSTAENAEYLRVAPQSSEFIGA
For assay [18], the target named is Follistatin-related protein 3 (Homo sapiens) (UniProt O95633). Nature of the assay: FSTL3 binders on small-molecule microarrays, primary screen, biochemical, small-molecule microarray, 635 nm fluorescence (AID 1105).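 Further: score merges emission near 667 nm and signal to noise per printed spot across three slides.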 The note with it: FSTL3 binding, higher = more signal.
Sequence of Follistatin-related protein 3 (Homo sapiens) (O95633 whole entry, looked up): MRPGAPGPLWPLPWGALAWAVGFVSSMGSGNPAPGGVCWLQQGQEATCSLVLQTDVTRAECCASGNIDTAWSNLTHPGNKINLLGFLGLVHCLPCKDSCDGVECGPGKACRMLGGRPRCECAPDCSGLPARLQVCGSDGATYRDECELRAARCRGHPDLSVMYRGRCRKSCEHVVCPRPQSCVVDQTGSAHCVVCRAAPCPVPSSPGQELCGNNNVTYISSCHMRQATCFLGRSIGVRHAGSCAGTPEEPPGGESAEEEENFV
Assay [19] addresses Dickkopf-related protein 1 (Homo sapiens) (UniProt O94907). Kind of assay: DKK1 binders on small-molecule microarrays, primary screen, biochemical, small-molecule microarray, 635 nm fluorescence scan (AID 1106).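 Further: score merges emission near 667 nm with signal to noise over three replicate slides.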 The note with it: DKK1 binding, higher = more signal.
The subject of assay [20] is Inhibin beta A chain (activin A). Kind of assay: INHBA (activin A) binders on microarrays, primary screen, biochemical, small-molecule microarray, 635 nm fluorescence scan (AID 1107).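 Further: mouse activin A protein probed at 4.33 µg/mL on printed slides; score merges bound-protein fluorescence near 667 nm with spot signal-to-noise.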 The note with it: small-molecule microarray binding, higher = more signal.

Activity calls are given as the source filed them.

Sequence of Dickkopf-related protein 1 (Homo sapiens) (O94907 whole entry, looked up): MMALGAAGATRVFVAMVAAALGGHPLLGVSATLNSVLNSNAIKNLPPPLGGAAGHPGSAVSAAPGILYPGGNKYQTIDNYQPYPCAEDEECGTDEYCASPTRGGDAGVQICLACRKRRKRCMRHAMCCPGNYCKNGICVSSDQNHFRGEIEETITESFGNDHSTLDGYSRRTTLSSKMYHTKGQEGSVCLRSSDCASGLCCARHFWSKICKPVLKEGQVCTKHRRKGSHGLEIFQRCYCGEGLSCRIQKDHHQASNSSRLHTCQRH
Sequence of Neurogenic locus notch homolog protein 3 (Homo sapiens) (Q9UM47 whole entry, looked up): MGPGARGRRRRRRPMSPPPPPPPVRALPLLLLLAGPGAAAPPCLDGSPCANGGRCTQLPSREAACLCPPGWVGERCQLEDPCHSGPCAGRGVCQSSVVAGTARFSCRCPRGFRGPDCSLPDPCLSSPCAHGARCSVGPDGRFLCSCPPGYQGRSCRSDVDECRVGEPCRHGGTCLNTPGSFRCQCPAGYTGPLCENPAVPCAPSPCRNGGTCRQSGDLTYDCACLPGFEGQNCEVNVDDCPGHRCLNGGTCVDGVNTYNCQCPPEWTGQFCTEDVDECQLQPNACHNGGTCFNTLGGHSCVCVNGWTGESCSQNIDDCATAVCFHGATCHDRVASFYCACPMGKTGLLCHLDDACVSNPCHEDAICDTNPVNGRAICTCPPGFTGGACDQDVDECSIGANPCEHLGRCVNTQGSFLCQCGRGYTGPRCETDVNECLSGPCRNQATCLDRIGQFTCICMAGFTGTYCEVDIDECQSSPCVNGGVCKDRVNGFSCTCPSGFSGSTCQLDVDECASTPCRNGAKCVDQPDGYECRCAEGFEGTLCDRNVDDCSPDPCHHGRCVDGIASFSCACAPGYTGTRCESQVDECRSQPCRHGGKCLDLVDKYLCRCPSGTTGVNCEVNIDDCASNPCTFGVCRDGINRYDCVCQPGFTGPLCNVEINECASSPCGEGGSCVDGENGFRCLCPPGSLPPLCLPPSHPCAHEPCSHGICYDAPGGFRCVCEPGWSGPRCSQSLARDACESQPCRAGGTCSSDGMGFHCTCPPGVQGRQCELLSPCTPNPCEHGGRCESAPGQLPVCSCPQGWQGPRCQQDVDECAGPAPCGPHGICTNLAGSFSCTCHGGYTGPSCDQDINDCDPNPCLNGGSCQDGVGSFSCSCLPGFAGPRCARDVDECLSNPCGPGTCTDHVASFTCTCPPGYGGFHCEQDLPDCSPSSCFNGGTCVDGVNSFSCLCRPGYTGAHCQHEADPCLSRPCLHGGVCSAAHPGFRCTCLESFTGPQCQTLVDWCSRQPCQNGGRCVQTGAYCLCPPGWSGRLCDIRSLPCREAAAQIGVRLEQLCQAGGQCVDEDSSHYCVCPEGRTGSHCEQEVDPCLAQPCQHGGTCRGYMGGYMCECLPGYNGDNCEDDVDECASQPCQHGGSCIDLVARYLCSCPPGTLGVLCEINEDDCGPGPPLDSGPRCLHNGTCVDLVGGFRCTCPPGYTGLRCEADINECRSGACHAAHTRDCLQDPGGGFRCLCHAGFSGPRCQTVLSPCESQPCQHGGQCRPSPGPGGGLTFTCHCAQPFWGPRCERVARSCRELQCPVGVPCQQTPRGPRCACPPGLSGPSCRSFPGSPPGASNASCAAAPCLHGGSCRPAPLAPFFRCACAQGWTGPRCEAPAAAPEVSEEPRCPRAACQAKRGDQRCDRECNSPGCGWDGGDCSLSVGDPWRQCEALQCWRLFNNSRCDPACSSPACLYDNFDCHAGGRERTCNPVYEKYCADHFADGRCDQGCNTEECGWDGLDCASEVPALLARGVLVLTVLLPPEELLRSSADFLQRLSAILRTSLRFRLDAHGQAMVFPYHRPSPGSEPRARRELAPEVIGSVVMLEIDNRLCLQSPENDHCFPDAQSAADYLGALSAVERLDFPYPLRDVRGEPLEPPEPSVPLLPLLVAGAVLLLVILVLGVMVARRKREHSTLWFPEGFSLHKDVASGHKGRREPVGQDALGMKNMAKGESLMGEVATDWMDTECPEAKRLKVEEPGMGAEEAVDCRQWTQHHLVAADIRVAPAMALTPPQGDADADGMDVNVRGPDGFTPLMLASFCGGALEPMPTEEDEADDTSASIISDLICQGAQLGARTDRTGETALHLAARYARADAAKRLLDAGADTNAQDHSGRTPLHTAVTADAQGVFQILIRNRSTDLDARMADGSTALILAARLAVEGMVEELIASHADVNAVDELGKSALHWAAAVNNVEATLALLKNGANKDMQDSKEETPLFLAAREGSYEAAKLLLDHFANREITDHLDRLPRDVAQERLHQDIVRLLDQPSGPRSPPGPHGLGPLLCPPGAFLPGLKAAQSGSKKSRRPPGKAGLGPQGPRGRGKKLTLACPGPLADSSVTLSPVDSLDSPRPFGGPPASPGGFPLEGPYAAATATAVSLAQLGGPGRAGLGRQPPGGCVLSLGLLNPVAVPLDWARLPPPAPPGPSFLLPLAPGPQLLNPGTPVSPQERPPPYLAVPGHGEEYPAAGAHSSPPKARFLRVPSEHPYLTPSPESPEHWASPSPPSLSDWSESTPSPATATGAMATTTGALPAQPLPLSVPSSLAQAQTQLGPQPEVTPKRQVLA
Sequence of Fibroblast growth factor 10 (Homo sapiens) (O15520 whole entry, looked up): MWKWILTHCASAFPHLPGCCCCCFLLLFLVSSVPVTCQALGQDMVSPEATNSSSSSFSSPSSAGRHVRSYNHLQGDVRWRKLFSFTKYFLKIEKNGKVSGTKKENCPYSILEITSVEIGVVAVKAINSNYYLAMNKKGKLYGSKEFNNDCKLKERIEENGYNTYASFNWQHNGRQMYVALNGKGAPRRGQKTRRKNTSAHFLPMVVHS

Turning to `CN(C)CCCC[C@@H]1NC(=O)[C@@H]2C[C@H](C(=O)NCc3ccc(F)cc3)[C@H](c3cccc(OCCO)c3)N2C1=O`, the composite z-score in assay [1] was 1.55; in assay [5], 2.96; in assay [7] it was 0.823; in [8] it was 1.97; in [9], 1.11; in [10], -0.0953. In addition, the composite z-score in assay [11] was found to be 1.17; in [12], 0.0666; in assay [13], 0.0708; in [15] it was 1.36; in assay [16], 0.833; in assay [17], 0.267. Moreover, the values for the composite z-score in assay [18], in assay [19] and in assay [20] were 1.17, 0.314 and -0.218, respectively. In addition, the z-score was -0.65 (inactive) in assay [2]; -1.41 (inactive) in assay [3]; -0.663 (inactive) in [4]; -0.0129 (inactive) in assay [6]; -0.815 (inactive) in assay [14].

As for `CC(=O)NCCCC[C@@H]1NC(=O)[C@@H]2C[C@H](C(=O)NCc3ccc(F)cc3)[C@H](c3ccc(O)cc3)N2C1=O`, the composite z-score was 1.54 in assay [1]; 2.41 in assay [5]; -0.128 in assay [7]; 1.67 in assay [8]; 0.208 in assay [9]; -0.122 in assay [10]. Further, the composite z-score in assay [11] is 1.51; in assay [12] it was -0.239; in assay [13] it was -0.072; in [15], 0.784; in [16], 0.767; in assay [17], 0.0059. The results for the composite z-score in assay [18], in [19] and in [20] were 0.177, 0.592 and 0.0015, respectively. The z-score in [2] is -0.36 (inactive); in [3], -1.36 (inactive); in assay [4] it was -0.713 (inactive); in assay [6] it was 1.53 (inactive); in assay [14], -0.661 (inactive).

Consider `COCCCNC(=O)[C@@]1(Cc2ccccc2I)c2ccccc2C(=O)N(Cc2ccccc2)[C@H]1c1ccc(CO)cc1`, for which the composite z-score in assay [1] was 0.96; in assay [5], 1.62; in [7], -0.204; in [8], -1.27; in assay [9] it was -1.37; in [10], -0.302. Also, the composite z-score in [11] was -0.67; in [12], -0.113; in assay [13] it was 0.394; in assay [15], -1.25; in [16] it was -1.43; in assay [17], -2.16. In addition, the composite z-score in [18] is -1.56; in assay [19], -1.41; in assay [20], -1.59. Further, the z-score is 0.411 (inactive) in [2]; 0.512 (inactive) in assay [3]; 0.951 (inactive) in [4]; 0.0006 (inactive) in assay [6]; -0.356 (inactive) in [14].

Take `Cc1cccc(/C=C/C=O)c1`: the composite z-score is 0.425 in assay [1]; 1.54 in [5]; -0.186 in assay [7]; 0.0535 in [8]; -0.136 in [9]; -0.246 in assay [10]. In addition, the composite z-score in assay [11] was 0; in assay [12], -0.101; in assay [13], 0.558; in assay [15], -0.0736; in assay [16] it was -0.0687; in [17], -0.391. Moreover, the figures for the composite z-score in assay [18], in [19] and in assay [20] were 0.119, -0.214 and 0.561, respectively. Further, the z-score in assay [2] is 0.897 (inactive); in [3] it was -4.56 (inactive); in assay [4] it was -0.104 (inactive); in [6], -0.0384 (inactive); in assay [14], 0.465 (inactive).

On to `COC(=O)[C@@]1(Cc2ccc(OC)cc2)[C@H]2c3cc(C(=O)N4CCCC4)n(CCc4ccccn4)c3C[C@H]2CN1C(=O)c1ccccc1`, for which the composite z-score in [1] is -1.52; in assay [5], 3.62; in [7], 0.0363; in [8], -0.857; in assay [9] it was -0.14; in assay [10], -0.0122. Also, the composite z-score in assay [11] is 1.18; in assay [12], 0.904; in [13] it was 0.95; in assay [15], 0.289; in assay [16] it was -0.282; in assay [17] it was -0.664. Moreover, the composite z-score was -0.396 in [18], -0.949 in assay [19] and 0.845 in assay [20]. For the same compound, the z-score in [2] is 0.328 (inactive); in [3], 0.479 (inactive); in assay [4], 0.556 (inactive); in assay [6], -1.41 (inactive); in assay [14], -1.36 (inactive).

Turning to `COCCOC(=O)N1C(=O)[C@@]2(c3cc(C#CC4(O)CCCCCC4)ccc31)[C@H](c1ccc(O)cc1)N1[C@H](c3ccccc3)[C@H](c3ccccc3)OC(=O)[C@H]1[C@@H]2C(=O)N1CCc2cc(OC)c(OC)cc2C1`, the composite z-score is 1.56 in [1]; 2.41 in assay [5]; -0.0719 in assay [7]; -0.435 in assay [8]; -0.551 in assay [9]; -0.226 in [10]. In addition, the composite z-score in assay [11] was 1.23; in assay [12], -0.226; in assay [13] it was 0.687; in assay [15], -0.681; in assay [16], -0.32; in assay [17] it was -0.705. Also, the composite z-score in assay [18] was -1.15; in assay [19] it was -0.591; in [20] it was 0.0107. The z-score in assay [2] was -0.749 (inactive); in [3], -0.395 (inactive); in [4] it was -0.494 (inactive); in assay [6] it was 1.45 (inactive); in [14], -0.597 (inactive).

The values above are taken from PubChem BioAssay.
